Reference: PubChem BioAssay (NCI)
About 79,000 compounds went through this panel and 15% of them were active in at least one assay; those are over-represented in the sample as a whole. No stated cut-off is given here; in the data, active means growth inhibition above about 70%; inactive means the rest.

Key:
[1] = NCI Yeast Anticancer Drug Screen. Data for the rad50 strain (AID 155);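 further: 0% = growth of vehicle-only cultures of the same strain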; settings: S. cerevisiae rad50 strain growth inhibition; at 50.0 µM; active compounds read high
Summary of the method: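 Cells are treated with compound, grown, and their growth is then scored against vehicle-only cultures of the same repair-deficient yeast strain.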

[2] = NCI Yeast Anticancer Drug Screen. Data for the mec2-1 strain (AID 157); settings: S. cerevisiae mec2-1 strain, at 50.0 µM, active compounds read high
Summary of the method: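 Mutant yeast (mec2-1) grown with compound; growth inhibition relative to vehicle control reported.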

[3] = NCI Yeast Anticancer Drug Screen. Data for the sgs1 mgt1 strain (AID 161);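 further: 0% = growth of cultures given vehicle only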; settings: S. cerevisiae sgs1 mgt1 strain, at 50.0 µM, active compounds read high
Summary of the method: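 Growth of a repair-deficient yeast mutant was monitored after compound treatment and expressed as inhibition relative to vehicle-treated cultures.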

[4] = NCI Yeast Anticancer Drug Screen. Data for the cln2 rad14 strain (AID 165);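 further: 0% = growth equal to vehicle treated cultures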; settings: S. cerevisiae cln2 rad14 strain, at 50.0 µM, active compounds read high
Summary of the method: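 Readout is yeast growth inhibition versus vehicle-treated controls, using a strain with cln2 and rad14 alterations exposed to compound.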

[5] = NCI Yeast Anticancer Drug Screen. Data for the bub3 strain (AID 167); settings: S. cerevisiae bub3 mutant strain, at 50.0 µM, active compounds read high
Summary of the method: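 Part of a panel of yeast mutants defective in DNA damage repair or cell cycle regulation. Each strain is grown with compound, and inhibition is calculated relative to solvent-treated cultures.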

[6] = NCI Yeast Anticancer Drug Screen. Data for the mlh1 rad18 strain (AID 175); settings: S. cerevisiae mlh1 rad18 strain growth inhibition; at 50.0 µM; active compounds read high
Summary of the method: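 Genetically defined yeast (DNA repair-deficient) exposed to compounds; growth inhibition determined relative to vehicle.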

Measured: growth inhibition

CCOc1ccc(C2=NNC(=O)CC2)cc1
inactive: [1] 26% | [2] -8.55% | [3] -9.15% | [4] 14.3% | [5] 13.9% | [6] 17.6%

O=C(O)CC(=O)c1ccccc1
inactive: [1] -27.8% | [2] 4.85% | [3] -10.4% | [4] 14.2% | [5] 4.35% | [6] -15.8%

FC(F)(F)c1cccc(C2SCc3nc4ccccc4n32)c1 (stereo not given)
inactive: [1] -16.4% | [2] 6.6% | [3] 7.1% | [4] 0.45% | [5] 23.9% | [6] 21.7%

O=C(O)CNCc1ccc(F)cc1
inactive: [1] -1.85% | [2] -10% | [3] -14.7% | [4] -74.4% | [5] 13.2% | [6] -5.9%

O=C(NC1CCCCC1)C(c1ccccc1)c1ccccc1
inactive: [1] 8.85% | [2] -3.3% | [3] 0.4% | [4] -18.7% | [5] 1.85% | [6] -10.9%

NC1Nc2ccccc2NC1=O (stereo not given)
inactive: [1] 4.85% | [2] 10.2% | [3] 3.4% | [4] -3.15% | [5] 6.4% | [6] 0.05%

CC(CCC(=O)O)[C@H]1CCC2[C@@H]3CC[C@@H]4CC(O)CC[C@]4(C)C3CC[C@@]21C (stereo not given in full)
inactive: [1] -31.1% | [2] -18.1% | [3] -13.8% | [4] -0.1% | [5] -16.1% | [6] -26.7%

CC1C(=O)OCC2=CCN3CCC(OC(=O)C(C)C1(C)O)C23 (stereo not given)
inactive: [1] 2.25% | [2] -15.8% | [3] -3.45% | [4] 8.05% | [5] 0.9% | [6] -32.5%

CN(C)c1nc2oc(-c3ccccc3)c(-c3ccccc3)c2c2nncn12
inactive: [1] 9.65% | [2] 7.45% | [3] 2.9% | [4] 16.9% | [5] 12.1% | [6] -22.5%

O=C(O)c1cc(C(=O)O)cc(S(=O)(=O)NCCO)c1
inactive: [1] 3.05% | [2] -10.5% | [3] 2.1% | [4] -30.2% | [5] 3% | [6] 5.1%

Cc1[nH]c2ccccc2c1-c1cc(-c2cc(-c3c(C)[nH]c4ccccc34)nc(N)n2)nc(N)n1
inactive: [1] -12.9% | [2] 8.95% | [3] -25.8% | [4] 3.05% | [5] -11.3% | [6] -1.95%

CCOc1cc2ccc3c4cc(OC)c(OC)cc4cnc3c2cc1OCC
inactive: [1] -16.9% | [2] -17.4% | [3] -12.7% | [4] -0.4% | [5] -9.4% | [6] -18.9%

COc1cc(OC)c(C(=O)/C=C/c2ccncc2)cc1C(=O)O
inactive: [1] 10.1% | [2] -14.6% | [3] 16.2% | [4] 13.3% | [5] 19.6% | [6] -5.85%

Nc1ncnc(N)c1NC(=O)c1ccc(CCc2ccccc2)c(Cl)c1
inactive: [1] -3.9% | [2] 37.1% | [3] 21.6% | [4] -14.2% | [5] 4.1% | [6] -4.35%

NC(=O)c1csc(CCCCCCc2nc(C(N)=O)cs2)n1
inactive: [1] -13.8% | [2] -15.5% | [3] -5% | [4] 8.75% | [5] -21.2% | [6] -21.1%

O=c1cc2n(c(=O)n1-c1ccccc1)CCCC2
inactive: [1] 6.1% | [2] 6.6% | [3] 11.7% | [4] 12.2% | [5] -9.25% | [6] -6.8%

CCOC(=O)C(C#N)C1CCCC(C)CC1 (stereo not given)
inactive: [1] 13% | [2] 6.5% | [3] 3.5% | [4] 2.65% | [5] 34.1% | [6] 7.55%

Cc1ccc(S(=O)(=O)N2CCC2c2ccccc2)cc1 (stereo not given)
inactive: [1] 4.55% | [2] -3.8% | [3] -17.9% | [4] -3.85% | [5] -17.9% | [6] -24.9%

ClCCCOC1CCCCO1 (stereo not given)
inactive: [1] -20.1% | [2] -40.5% | [3] -21.1% | [4] 26.9% | [5] -7.6% | [6] 1.4%

CCOC(=O)C(Cc1c[nH]c2ccccc12)NC(C)=O (stereo not given)
inactive: [1] 22.2% | [2] 28.6% | [3] 23.6% | [4] -9.9% | [5] 41.9% | [6] 19.2%

C/C(CCc1ccccc1)=N/Nc1ccc([N+](=O)[O-])cc1[N+](=O)[O-]
inactive: [1] 0.65% | [2] -4.75% | [3] 10.2% | [4] 0.05% | [5] 13.4% | [6] -4.55%

CCC(CC)=NNc1ccc([N+](=O)[O-])cc1[N+](=O)[O-]
inactive: [1] -2.45% | [2] -11.4% | [3] -13.6% | [4] -51.1% | [5] 0.75% | [6] -9.85%

O=C(Nc1nc2c(ncn2C2OC(CO)C(O)C2O)c(=O)[nH]1)c1ccccc1 (stereo not given)
inactive: [1] 2.45% | [2] -26.9% | [3] -20.2% | [4] 11.6% | [5] 12.7% | [6] 15.6%

O=C1C2CCC(C2)C1CN1CCOCC1 (stereo not given)
inactive: [1] -10.7% | [2] 3.25% | [3] -1.25% | [4] 0.5% | [5] -7.35% | [6] -7.35%

COc1cccc(N=Cc2ccc(C=Nc3cccc(OC)c3)cc2)c1
inactive: [1] 5.95% | [2] -9.1% | [3] 11.1% | [4] -9.35% | [5] 27.7% | [6] -12.4%

COc1ccc(C(=CCC(C)C2CCC3[C@@H]4C(OC(C)=O)CC5CC(OC(C)=O)CC[C@]5(C)C4CC(OC(C)=O)[C@]23C)c2ccc(OC)cc2)cc1 (stereo not given in full)
inactive: [1] 1.2% | [2] 1.4% | [3] -7.9% | [4] 13.5% | [5] 24.1% | [6] -6.05%

C[N+](C)(C)C12CCCC1S(=O)(=O)C2 (stereo not given)
inactive: [1] 4.95% | [2] 4.25% | [3] 9.3% | [4] -7.5% | [5] -7.45% | [6] 16.6%

O=C(Nc1ccc(Br)cn1)c1sc2ccccc2c1Cl
inactive: [1] 8.2% | [2] -9.7% | [3] 26.6% | [4] 19.4% | [5] 16.4% | [6] 14.2%

CCNC1(C(=O)O)CCCCC1
inactive: [1] 1.4% | [2] -2.15% | [3] -1.5% | [4] 9.85% | [5] 2.3% | [6] -0.2%

O=Nc1c(O)c(S(=O)(=O)O)cc2cc(S(=O)(=O)O)ccc12
inactive: [1] 24.9% | [2] -1.8% | [3] 51.1% | [4] 17.9% | [5] 37.6% | [6] 11.2%

O=C(O)C1CC1(C(=O)O)C(=O)O (stereo not given)
inactive: [1] 9.75% | [2] 4.05% | [3] -6.95% | [4] 3.45% | [5] -0.05% | [6] -1.1%

CSc1nc2c(nc(N)n2C2OCC(O)C(O)C2O)c(=O)[nH]1 (stereo not given)
inactive: [1] -19.2% | [2] -5.2% | [3] -12.5% | [4] -15% | [5] -5.65% | [6] -29.2%

Cn1ncc2c(NCc3ccccc3)nc(Cl)nc21
inactive: [1] 6.5% | [2] -11.2% | [3] 16.4% | [4] -9.9% | [5] 5.85% | [6] 12.9%

CC(=O)OC(Cc1ccc2ccccc2n1)(C(F)(F)F)C(F)(F)F
inactive: [1] -17.6% | [2] -16.1% | [3] -8.05% | [4] 6.2% | [5] 5.5% | [6] -24.5%

NC(=S)N/N=C\c1nccc2ccc(N)cc12
inactive: [1] 36% | [2] -0.8% | [3] 3.1% | [4] -46.8% | [5] -5.8% | [6] 4.9%

CC[n+]1nc2ccccc2c(=Nc2ccccc2[N+](=O)[O-])[n-]1
inactive: [1] 11.8% | [2] 13.1% | [3] 12.3% | [4] 29.4% | [5] 25.2% | [6] 7.15%

CCOc1ccc([N+](=O)[O-])cc1
inactive: [1] -28.8% | [2] 3.9% | [3] -2.65% | [4] -40.2% | [5] -3.5% | [6] -31.9%

Cc1ccc([N+](=O)[O-])c(N)n1
inactive: [1] 3.25% | [2] -5.65% | [3] -2.45% | [4] 2.3% | [5] 3.8% | [6] 1.3%

COc1ccc(C(=O)/C=C/c2ccc(OCCSCCCCCCCCCCSCCOc3ccc(/C=C/C(=O)c4ccc(OC)c(OC)c4)cc3)cc2)cc1OC
inactive: [1] -44.4% | [2] -26.1% | [3] -28.2% | [4] -6.35% | [5] -29.6% | [6] -53.6%

CCCCCCCCCCCCCCCC(=O)Oc1ccc(C(=S)N2CCOCC2)cc1
inactive: [1] 20.8% | [2] 1.25% | [3] 2.4% | [4] 2.9% | [5] 5.05% | [6] 13.9%
